Experimental data: paper PMC4336329 (PLoS ONE, 2015)
Hit rate of the full screen: of about 310,000 compounds, about 14,000 (4.5%) showed an effect of 50% or more. The effect is printed as a negative number. The sample holds strong results, similar compounds and a random draw of the others, so the mix is not that of the screen. Where a SMILES comes first, the peptide text is derived from it. The star is where a group is joined. PhAc = O=C(Cc1ccccc1)*; OBn = c1ccc(CO*)cc1

Molecular target: human ether-à-go-go-related gene (hERG) potassium channel (human, UniProt Q12809)
Test: primary screen, population patch clamp on CHO cells stably expressing hERG; higher = less effect of the substance
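Note: peak tail current of the secondary pulse compared with the same well before compound.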

Sequence of human ether-à-go-go-related gene (hERG) potassium channel (Q12809 whole entry, looked up): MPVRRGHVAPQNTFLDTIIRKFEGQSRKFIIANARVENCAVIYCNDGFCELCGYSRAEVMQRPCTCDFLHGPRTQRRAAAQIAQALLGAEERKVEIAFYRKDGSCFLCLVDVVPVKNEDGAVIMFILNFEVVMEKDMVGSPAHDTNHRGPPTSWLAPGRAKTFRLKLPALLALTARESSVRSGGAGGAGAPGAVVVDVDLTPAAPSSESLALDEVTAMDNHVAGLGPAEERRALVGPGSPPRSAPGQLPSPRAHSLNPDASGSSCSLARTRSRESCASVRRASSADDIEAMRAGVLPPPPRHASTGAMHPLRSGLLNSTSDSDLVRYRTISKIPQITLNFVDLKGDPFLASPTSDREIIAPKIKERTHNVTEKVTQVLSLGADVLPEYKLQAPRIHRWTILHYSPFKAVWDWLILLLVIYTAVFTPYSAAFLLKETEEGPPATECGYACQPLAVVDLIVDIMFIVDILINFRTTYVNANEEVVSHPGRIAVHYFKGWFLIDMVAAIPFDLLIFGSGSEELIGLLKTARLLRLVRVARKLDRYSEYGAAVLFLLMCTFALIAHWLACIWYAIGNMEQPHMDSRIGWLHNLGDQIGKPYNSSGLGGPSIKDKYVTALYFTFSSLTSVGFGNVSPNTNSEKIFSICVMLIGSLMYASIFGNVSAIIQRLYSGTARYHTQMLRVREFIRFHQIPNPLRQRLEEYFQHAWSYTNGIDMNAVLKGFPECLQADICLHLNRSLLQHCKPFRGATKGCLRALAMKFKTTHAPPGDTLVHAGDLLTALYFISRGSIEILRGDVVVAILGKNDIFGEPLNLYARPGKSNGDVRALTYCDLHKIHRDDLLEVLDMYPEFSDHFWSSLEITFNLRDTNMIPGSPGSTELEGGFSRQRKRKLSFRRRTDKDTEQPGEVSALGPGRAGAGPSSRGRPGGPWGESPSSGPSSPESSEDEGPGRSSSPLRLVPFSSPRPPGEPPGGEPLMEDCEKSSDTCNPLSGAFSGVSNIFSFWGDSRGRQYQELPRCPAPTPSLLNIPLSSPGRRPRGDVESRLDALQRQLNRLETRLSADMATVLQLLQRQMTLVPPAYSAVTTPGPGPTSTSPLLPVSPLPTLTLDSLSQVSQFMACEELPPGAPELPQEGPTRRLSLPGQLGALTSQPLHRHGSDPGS

| Compound | hERG current change (%, negative = inhibition) at 10uM |
| --- | --- |
| O=C(Nc1cccc(S(=O)(=O)N2CCCCC2)c1)C1CC1 | -10.6% |
| Cc1ccc(SCc2cc(=O)[nH]c(N3CCCCC3)n2)cc1 | -8.62% |
| CC(C)(C)c1ccccc1NC(=O)CN1C(=O)NC2(CCCC2)C1=O | 1.01% |
| Cc1sc2ncnc(SCC(=O)NC(=O)c3cccn3C)c2c1C | 10.8% |
| Cc1ccc(N(C(=O)Cn2nnc3ccccc32)C(C(=O)NCc2ccccc2)c2ccccn2)cc1 (centres unmarked) | -45.5% |
| O=C(CNC(=O)Cc1ccccc1)NCC(=O)OCc1ccccc1 (PhAc-Gly-Gly-OBn) | 12.4% |
| O=C(COc1ccc(F)cc1Cl)Nc1ccc(N2CCOCC2)cc1N1CCOCC1 | -10.2% |
| CCc1nnc(SCC(=O)Nc2ccccc2)n1CC1CCCO1 (centres unmarked) | 2.61% |
| Cc1ccc(S(=O)(=O)Cc2ccc(C(=O)N3CCC(C(N)=O)CC3)o2)cc1 | 30.7% |
| CN(C)c1ccc(/C=C/C=N/Nc2nc(N3CCOCC3)nc(N3CCOCC3)n2)cc1 | 0.992% |
| NC(=O)CCC(=O)N1CCCC(C(=O)c2ccc3c4c(cccc24)CC3)C1 (centres unmarked) | 2.05% |
| Cc1ccccc1NC(=O)C[n+]1cc(-c2ccccc2)n2c1CCC2.[Cl-] | 12.9% |
| O=C(O)c1ccc(NCc2cccnc2)c([N+](=O)[O-])c1 | 30% |
| O=C(c1ccc(F)cc1)N1CCN(c2ccc([N+](=O)[O-])cc2-n2cccc2)CC1 | -65% |
| Nc1nc(NCCc2ccccc2)nc(NCc2ccccc2)c1[N+](=O)[O-] | 20.4% |
| Cc1ccccc1NC(=O)c1ccc(CN2CCC(Cc3ccccc3)CC2)cc1 | -52.2% |
| CCOC(=O)c1nc(C)sc1-c1ccnn1S(=O)(=O)c1cccc(Cl)c1 | -22.5% |
| O=C(NCCc1cn2ccccc2n1)c1cc(COc2ccc3ncccc3c2)on1 | -65.7% |
| CC(C)c1nc(SCC(=O)N2CCCCCC2)c2c(=O)n(C)c(=O)n(C)c2n1 | -11.2% |
| COCCCNC(=O)Cn1cnc2sc(C)c(S(=O)(=O)N3CC(C)CC(C)C3)c2c1=O (centres unmarked) | -0.637% |
| N#Cc1ccc(CN2C(=O)NC3(CCCCCC3)C2=O)cc1 | -32.2% |
| CCOc1cccc2sc(N3CCN(C(=O)c4ccc5ncsc5c4)CC3)nc12 | 2.18% |
| Cc1ccc2c(c1)C1CN(C)CCC1N2C(=O)COc1ccc(S(=O)(=O)N2CCOCC2)cc1 (centres unmarked) | -15.8% |
| CC1(C)CC(=O)C2=C(C1)N(c1ccccc1)C(=O)CC2c1ccsc1 (centres unmarked) | -14.4% |
| CC1=C(c2ccccc2)[N+](=O)C2(CCCCC2)N1[O-] | -4.49% |
| CCN1C(=O)C(CC(=O)Nc2ccc(OC)cc2)N(CCCN2CCN(c3ccc(F)cc3)CC2)C1=S (centres unmarked) | -37.6% |
| CCN(CC)C(=O)C1CCCN(c2ccc([N+](=O)[O-])cc2/C=N/NC(=O)c2cccc([N+](=O)[O-])c2)C1 (centres unmarked) | -55.3% |

| Compound | hERG current change (%, negative = inhibition) at 10uM |
| --- | --- |
| COc1ccc(C2CC(=O)c3cc(OC)c(OC)cc32)cc1OC (centres unmarked) | 20.7% |
| O=c1[nH]c(=O)n(Cc2ccco2)c(O)c1C=NC1CCN(Cc2ccccc2)CC1 | -59.2% |
| Brc1ccc(C2=Nn3cnnc3SC2)cc1 | 13.6% |
| COc1ccc(OCC(=O)Nc2ccc3c(c2)nc(CCn2ccccc2=O)n3C)cc1 | -10.8% |
| CC(=O)NCCc1nc2cc(NC(=O)Nc3ccccc3)ccc2n1C | -53.8% |
| CC(=O)c1cc(F)ccc1OCC(=O)N1CCN(c2ccc(F)cc2)CC1 | -58.2% |
| CSCC[C@H](NC(=O)OC(C)(C)C)c1nnc(SCc2ccc(F)cc2)o1 | -46.2% |
| CCC(C)OC(=O)C[N+](C)(C)CCOC1CC2CCC1(C)C2(C)C.[Cl-] (centres unmarked) | -17.3% |
| CCOC(=O)CC(=O)CSc1nc(-c2ccccc2)cc(-c2ccccc2)c1C#N | 10.1% |
| Fc1ccc(CN2CCC(Cc3ccccc3)CC2)cc1F | 2.03% |
| Cc1cc(C)cc(N(CC(=O)Nc2ccc(C)cc2Cl)S(=O)(=O)c2c(C)[nH]c(=O)[nH]c2=O)c1 | -7.63% |
| CCOC(=O)c1c(-n2c(C)cc(/C=C3/C(=O)NC(=O)N(CC)C3=O)c2C)sc2c1CCCC2 | 2.36% |
| CCN(CC1CCCN(CCc2cccc(OC)c2)C1)C(=O)c1ccoc1C (centres unmarked) | -62.8% |
| CCC1CCCCN1C(=O)c1cccc(S(=O)(=O)Nc2cc(C(F)(F)F)ccc2Cl)c1 (centres unmarked) | 2.59% |
| CC1(C)CCC(=O)C=C1Nc1ccc(F)c(Cl)c1 | 7.56% |
| CCC(C)Sc1cccc(-c2nc3cc(C)ccn3c2NCc2ccccc2)c1.O=C(O)C(F)(F)F (centres unmarked) | 4.02% |
| CN(C)c1ccc(C(CNS(=O)(=O)c2ccc([N+](=O)[O-])cc2)N2CCCC2)cc1 (centres unmarked) | -47.2% |
| Cl.Clc1ccc(CNCCC2=CCCCC2)cc1 | -40% |
| N#CC1(NC(=O)COC(=O)c2ccc(-c3ccc(O)cc3)cc2)CCCCC1 | 7.22% |
| Cc1cc(C)nc(/N=C(\N)Nc2ccc([N+](=O)[O-])cc2)n1 | -25% |
| COc1ccc(CNC(=O)CCn2c(=O)oc3ccccc32)cc1 | -5.31% |
| Cl.c1ccc2c(c1)oc1c(NCCN3CCOCC3)ncnc12 | -5.4% |
| O=C(CCc1nc2ccccc2c(=O)[nH]1)N1CCN(S(=O)(=O)c2ccccc2Br)CC1 | -51.3% |
| Cc1nnc(SCC(=O)OC2CC(C)CCC2C(C)C)[nH]c1=O (centres unmarked) | 11.1% |
| NS(=O)(=O)c1ccc(CCNC(=O)CSc2nc3ccccc3c(=O)n2CCC(=O)N2CCCCC2)cc1 | 19.8% |
| CCn1cc(CN2CCC(C(=O)Nc3cccc(-c4cccc(OC)c4)c3)CC2)c(C)n1 | -46.3% |
